High-throughput results as filed in PubChem.
Pf Dd2 inh: qHTS Primary assay for Inhibitors of Plasmodium falciparum Dd2 growth in vitro; AID 1347417, 2020; P. falciparum Dd2 growth, SYBR Green, 72 h; Potency, µM (top dose mostly 28.9 µM), hits mostly inhibitors; 4.3% of 120,000 active; active = well fitted inhibition curve with a large enough effect; also: nearly all actives have a fitted effect of over 65% in size
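Infected erythrocytes (Dd2, 0.3% parasitemia, 2.5% hematocrit final) are added to compound in RPMI-1640/Albumax II medium, grown 72 h at 37C in low oxygen, then lysed with saponin/Triton-X containing SYBR Green and read by fluorescence.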
Numbers stand for hits; - = inactive. Only a selection was taken, and hits are over-represented in it overall.

SMILES	Pf Dd2 inh
NC(=O)CN1CC2(CCC1=O)CCN(CC1CCCCO1)CC2 (stereo not given)	-
CC(Cn1ccnc1-c1cn(C2CCNCC2)nn1)Oc1cccnc1 (stereo not given)	-
O=C1NCCCCCCN(Cc2ccncc2)[C@@H]2CN(S(=O)(=O)c3cccnc3)CC[C@H]12	-
O=C(COc1ccccc1)N1CCC(O)(c2csc(CN3CCOCC3)n2)CC1	-
CNC(=O)c1c(NC(=O)c2ccc(S(=O)(=O)N3CCCCC3C)cc2)sc2c1CCC2 (stereo not given)	-
COc1ccccc1Cn1c(CNS(=O)(=O)c2c(C)cc(C)cc2C)nc2cccnc21	13µM
CCC(NCc1c(C(=O)N2CCCCCC2)nc2cc(C)ccn12)c1ccc(C)cc1 (stereo not given)	10µM
Cc1nc(Nc2ccc(Cl)cc2)cc(-c2ccccc2)n1	8.91µM
O=C(NC1CCN(c2cc(-c3ccccc3)[nH]n2)CC1)c1ccc(F)cc1F	-
COc1cc2c(cc1C(=O)N1CCNCC(O)C1)CCC2 (stereo not given)	-
CCOc1cc(=O)n2c(c1C(=O)Nc1ccccc1)CCCC2	-
CCc1ccccc1NC(=O)Cn1ccn2nc3c(c2c1=O)CCCC3	-
O=C(N[C@H](c1cccs1)C1CC(O)C1)C1CCN(C2CCOCC2)CC1 (stereo not given in full)	-
Cc1ccc(C(=O)N2CCc3sc(C(=O)NCc4cc(F)cc(F)c4)cc3C2)cc1	8.9µM
CS(=O)(=O)NC[C@H]1O[C@@H](CO)[C@@H](O)[C@H]1N1CCc2ccccc2C1	-
CN1CC2(CCN(Cc3cccn3C)CC2)CC1C(=O)N1CCOCC1 (stereo not given)	-
CCn1cc(C(=O)N2CCN(c3ccc(F)cc3)CC2)c(=O)c2cc(S(=O)(=O)N(C)C3CCCCC3)ccc21	-
COc1cccc(CN2CCCCCCN(C)C(=O)[C@@H]3CCC[C@@H]32)n1	2.5µM
O=C(NCCN1CCCC1)c1cc2cn(C3CC3)cc2s1	-
CC(C)n1cnnc1CC1CCCN(C(=O)c2n[nH]c3ccccc23)C1 (stereo not given)	-
CCOc1ccc(C(=O)N2CCC(c3n[nH]c(=O)n3-c3ccc(C)cc3)CC2)cc1	-
O=C1NC2(CCCN(Cc3ccncc3)C2)COc2ccccc21 (stereo not given)	-
CCC(=O)N1CCN(c2nc3c(s2)CC(C(=O)NCc2ccc(F)cc2)CC3)CC1 (stereo not given)	-
COc1ccc(C)cc1NC(=O)N1CCC(Oc2ncccc2C(=O)N2CCOCC2)C1 (stereo not given)	-
CCOc1ccccc1CN1CCC2(CCN(C(=O)C3CCCC3)CC2)Oc2ccccc21	-
SMILES	Pf Dd2 inh
c1cc(CN2CCNc3cc(-c4ccsc4)ncc3C2)ccn1	-
CCOc1ccccc1CNC(=O)c1ccc(Cn2c(SCc3ccccc3)nc3cccnc32)cc1	11µM
CCOC(=O)c1cc(S(=O)(=O)N2CCN(c3cccc(OC)c3)CC2)[nH]n1	-
Cc1sc2c(c1C)c(=O)n(Cc1ccccc1)c(=O)n2Cc1ccc(F)cc1	-
COc1ccc(CNC(=O)c2ccc3c(c2)N(Cc2ccccc2)CCS3)cc1	-
CC(=O)N1CC[C@H](c2nc3ccc(F)cc3[nH]2)C1	-
CCS(=O)(=O)N1CCCCCCNC(=O)[C@@H]2C[C@@H](C(=O)N3CCc4ccccc4C3)C[C@@H]21	-
Cc1ccc(N2C(=O)N(CC(=O)C(C)(C)C)c3ccccc3S2(=O)=O)cc1C	-
O=C(COc1ccc(F)cc1)N1C[C@@H](CO)[C@H](c2ccccn2)C1	-
O=C1CC2(CCN(C(=O)c3ccccn3)CC2)Oc2cc(Cl)ccc21	-
CC1CCCCN1CCCNC(=O)Cn1ncc2c3ccccc3n(C)c2c1=O (stereo not given)	-
COc1ccccc1Cc1nccc(C2(c3ccccc3Cl)CCNCC2)n1	8.9µM
OCC1CN(c2ncccn2)CC12CCN(Cc1ccco1)CC2 (stereo not given)	-
CCCNS(=O)(=O)c1ccc(NC(=O)NCCc2nccs2)cc1	-
Cc1ccc(NC(=O)N2CCc3c(C(=O)NCc4ccncc4)cccc32)cc1	-
CCN(c1ccccc1)S(=O)(=O)c1cc(Br)cc2c1N(C(=O)C1CC1)CC2	1.1µM
Cc1noc(C2CC3(CCN(C(=O)Cn4c(=O)oc5ccccc54)CC3)CN2C)n1 (stereo not given)	-
Cc1ccc(NC(=O)Cn2cccc2-c2nc(-c3ccc(F)cc3)no2)cc1F	-
CC(=O)Nc1ccc(Nc2ncnc3c2c(-c2ccccc2)cn3-c2ccccc2)cc1	-
C#CCN(C)C(=O)C[C@@H]1CCNC[C@@H]1Cc1cc(COc2ccccc2)on1	10µM
